The record followed here is PubChem BioAssay (NCATS).

Results with a measured potency or affinity are listed apart. Unmarked numbers belong to inactive results. How the calls were made is not given here.
Further: 0% is about no effect.

For this test the following is noted: Ebola virus entry assay, green fluorescence channel.
For the compound `Cc1cc(C)nc(NS(=O)(=O)c2ccc(N)cc2)n1`, the efficacy was -8.79%. As to `Cc1cc(O)cc(C)c1Cl`, the efficacy is -20.2%. As to `COc1ccc(C(=O)c2ccccc2)c(O)c1`, the efficacy is 30%.

As for `O=C(CCOCCOCCOCCOCCC(=O)Nc1c(I)cc(I)c(C(=O)O)c1I)Nc1c(I)cc(I)c(C(=O)O)c1I`, the efficacy was -16.9%. Turning to `O=C(NC(Cc1cc(=O)[nH]c2ccccc12)C(=O)O)c1ccc(Cl)cc1` (centres undefined), the efficacy was -33.1%. The value for `C#C[C@]1(O)CC[C@H]2[C@@H]3CCC4=CC(=O)CC[C@]4(C)[C@H]3CC[C@@]21C` was -17.3%; that for `CCCCOC(=O)c1ccc(N)cc1` was 12.8%. As to `O=C(CS(=O)Cc1ccco1)NC/C=C\COc1cc(CN2CCCCC2)ccn1` (centres undefined), the efficacy is 29.8%. With `COCCOCC(OC)OC`, the efficacy is 16.2%.

Consider `NS(=O)(=O)c1cc2c(cc1Cl)NC(C(Cl)Cl)NS2(=O)=O` (centres undefined), for which the efficacy was -21%. On to `CCN1CCCC1CN` (centres undefined), for which the efficacy is -12.7%. As for `Cc1onc(-c2ccccc2)c1-c1ccc(S(N)(=O)=O)cc1`, the efficacy was 21%. For the compound `NC(=O)NS(=O)(=O)c1ccc(Cl)cc1`, the efficacy is -22.2%.

As to `O=c1[nH]c(=O)n([C@H]2C[C@H](O)[C@@H](CO)O2)cc1I`, the efficacy is -7.83%. `COc1cc(OC)c(C(=O)CCCN2CCCC2)c(OC)c1`: the efficacy is -22.4%. As to `Cc1nc2ccccn2c(=O)c1CCN1CCC(C(=O)c2ccc(F)cc2)CC1`, the efficacy is 25.5%.

For the compound `O=C(c1ccccc1)C(O)c1ccccc1` (centres undefined), the efficacy is 17.3%. With `CC(=O)NC(=O)c1ccccc1O`, the efficacy was -28.5%. As for `CC1(C)O[C@@H]2C[C@H]3[C@@H]4CCC5=CC(=O)C=C[C@]5(C)[C@@]4(F)[C@@H](O)C[C@]3(C)[C@]2(C(=O)CO)O1`, the efficacy was 24.4%. In the case of `CC(=O)Nc1ccc(/C=N/NC(N)=S)cc1`, the efficacy is 33.2%. To `O=P(O)(O)OCC(O)CO` (centres undefined) belongs 14.9%; to `O=C(O)CSCC(=O)NC1CCSC1=O` (centres undefined), -14.4%.

For `CC(C)NNC(=O)c1ccncc1`, the efficacy was -20.5%. The value for `NCC(=O)CCC(=O)O` was -14.6%; that for `O=c1[nH]c(=O)n([C@H]2C[C@H](O)[C@@H](CO)O2)cc1Br` was -9.16%.

As for `CN1CCN(N)CC1`, the efficacy was 16.4%. To `CO/N=C(/C(=O)N[C@@H]1C(=O)N2C(C(=O)OCOC(=O)C(C)(C)C)=C(C)CS[C@H]12)c1csc(N)n1` belongs -17.1%; to `CC(=O)O[C@@H]1C(=O)O[C@@H]2[C@H]1OC(=O)[C@@H]2OC(C)=O`, -16.6%; to `Cc1ccc(C(=O)C(=O)O)cc1C`, -11.1%.

As to `CCNC(=O)/C=C/c1cccc(Br)c1`, the efficacy was -12%.

`CCN(CC)CCNC(=O)COc1ccc(OC)cc1`: the efficacy was 11.4%. For `Nc1ncnc2c1ncn2Cc1c(F)cccc1Cl`, the efficacy is -22.1%.

As to `Cc1cc(NS(=O)(=O)c2ccc(N)cc2)nc(C)n1`, the efficacy is -28.1%.

In the case of `CCc1oc2ccccc2c1C(=O)c1cc(I)c(O)c(I)c1`, the efficacy was -12%. With `Nc1nc(N)nc(-c2cc(Cl)ccc2Cl)n1`, the efficacy was -23.5%.

For the compound `Nc1cc(C(Cl)=C(Cl)Cl)c(S(N)(=O)=O)cc1S(N)(=O)=O`, the efficacy is -15.2%. With `CCCCCC(C)N` (centres undefined), the efficacy is -23%. The value for `CCOC(=O)c1ccc(OCCN2C[C@H](O)[C@@H](O)[C@H](O)[C@H]2CO)cc1` was -12.9%; that for `CN(C)CCOC(=O)COc1ccc(Cl)cc1` was 14.4%.
